# According to ChEMBL document CHEMBL1961873, “Compounds: GSK PKIS; Assays: Nanosyn kinase panel” (2012):
# What was measured:
# [1] = target: Casein kinase I isoform gamma-2 (Homo sapiens) (UniProt P78368); conditions: at 1 µM
# [2] = target: Casein kinase I isoform gamma-3 (Homo sapiens) (UniProt Q9Y6M4); conditions: at 0.1 µM
# [3] = target: Casein kinase I isoform gamma-3 (Homo sapiens) (UniProt Q9Y6M4); conditions: at 1 µM
# [4] = target: Cyclin-dependent kinase 1 (Homo sapiens) (UniProt P06493); conditions: at 0.1 µM
# [5] = target: Cyclin-dependent kinase 1 (Homo sapiens) (UniProt P06493); conditions: at 1 µM
# [6] = target: Cyclin-dependent kinase 2 (Homo sapiens) (UniProt P24941); conditions: at 0.1 µM
# [7] = target: Cyclin-dependent kinase 2 (Homo sapiens) (UniProt P24941); conditions: at 1 µM
# [8] = target: Cyclin-dependent kinase 2 (Homo sapiens) (UniProt P24941); conditions: at 0.1 µM; remark: listed apart in the source
# [9] = target: Cyclin-dependent kinase 2 (Homo sapiens) (UniProt P24941); conditions: at 1 µM; remark: listed apart in the source
# [10] = target: T1, CDK3/Cyclin E (Homo sapiens) (UniProt P24864+Q00526); conditions: at 0.1 µM
# [11] = target: T1, CDK3/Cyclin E (Homo sapiens); conditions: at 1 µM
# [12] = target: Cyclin-dependent kinase 4 (Homo sapiens) (UniProt P11802); conditions: at 0.1 µM
# [13] = target: Cyclin-dependent kinase 4 (Homo sapiens) (UniProt P11802); conditions: at 1 µM
# [14] = target: Cyclin-dependent kinase 5 (Homo sapiens) (UniProt Q00535); conditions: at 0.1 µM
# [15] = target: Cyclin-dependent kinase 5 (Homo sapiens) (UniProt Q00535); conditions: at 1 µM
# [16] = target: Cyclin-dependent kinase 6 (Homo sapiens) (UniProt Q00534); conditions: at 0.1 µM
# [17] = target: Cyclin-dependent kinase 6 (Homo sapiens) (UniProt Q00534); conditions: at 1 µM
# [18] = target: Dual specificity protein kinase CLK2 (Homo sapiens) (UniProt P49760); conditions: at 0.1 µM
# [19] = target: Dual specificity protein kinase CLK2 (Homo sapiens) (UniProt P49760); conditions: at 1 µM
# [20] = target: Dual specificity protein kinase CLK3 (Homo sapiens) (UniProt P49761); conditions: at 0.1 µM
# Dual specificity protein kinase CLK3 (Homo sapiens), sequence (P49761 whole entry, looked up): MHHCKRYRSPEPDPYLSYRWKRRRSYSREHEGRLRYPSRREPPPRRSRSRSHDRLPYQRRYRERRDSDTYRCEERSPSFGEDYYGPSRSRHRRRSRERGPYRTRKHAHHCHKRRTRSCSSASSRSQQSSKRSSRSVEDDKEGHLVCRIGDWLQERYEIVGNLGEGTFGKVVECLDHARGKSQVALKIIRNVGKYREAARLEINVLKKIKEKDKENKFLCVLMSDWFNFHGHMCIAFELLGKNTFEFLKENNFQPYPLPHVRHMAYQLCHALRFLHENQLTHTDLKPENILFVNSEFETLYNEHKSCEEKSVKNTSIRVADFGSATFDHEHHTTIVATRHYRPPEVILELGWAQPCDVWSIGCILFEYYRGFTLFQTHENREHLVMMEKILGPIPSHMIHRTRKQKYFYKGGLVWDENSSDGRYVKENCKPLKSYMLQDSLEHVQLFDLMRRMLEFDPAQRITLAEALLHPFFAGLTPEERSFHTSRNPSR
# T1 sequence (P24864 whole entry, looked up): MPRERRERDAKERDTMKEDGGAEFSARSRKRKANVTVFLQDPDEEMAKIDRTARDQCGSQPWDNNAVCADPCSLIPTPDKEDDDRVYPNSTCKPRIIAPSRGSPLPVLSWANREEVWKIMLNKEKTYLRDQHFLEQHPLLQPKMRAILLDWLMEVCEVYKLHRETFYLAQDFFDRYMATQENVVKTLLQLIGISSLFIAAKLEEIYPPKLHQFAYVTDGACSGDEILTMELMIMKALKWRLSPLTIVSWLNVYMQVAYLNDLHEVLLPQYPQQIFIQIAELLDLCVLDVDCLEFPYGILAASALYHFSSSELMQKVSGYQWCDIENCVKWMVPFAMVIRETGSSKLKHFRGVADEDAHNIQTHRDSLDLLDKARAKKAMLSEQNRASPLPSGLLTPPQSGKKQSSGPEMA
# T1 sequence (Q00526 whole entry, looked up): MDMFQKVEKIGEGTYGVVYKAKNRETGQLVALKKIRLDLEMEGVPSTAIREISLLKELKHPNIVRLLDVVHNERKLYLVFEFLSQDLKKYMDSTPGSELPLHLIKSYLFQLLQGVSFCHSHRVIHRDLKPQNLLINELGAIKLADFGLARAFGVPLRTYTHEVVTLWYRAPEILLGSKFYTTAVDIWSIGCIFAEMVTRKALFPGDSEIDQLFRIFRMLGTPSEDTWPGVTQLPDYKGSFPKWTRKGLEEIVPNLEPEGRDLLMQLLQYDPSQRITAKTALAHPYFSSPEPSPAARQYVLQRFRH
# Dual specificity protein kinase CLK2 (Homo sapiens), sequence (P49760 whole entry, looked up): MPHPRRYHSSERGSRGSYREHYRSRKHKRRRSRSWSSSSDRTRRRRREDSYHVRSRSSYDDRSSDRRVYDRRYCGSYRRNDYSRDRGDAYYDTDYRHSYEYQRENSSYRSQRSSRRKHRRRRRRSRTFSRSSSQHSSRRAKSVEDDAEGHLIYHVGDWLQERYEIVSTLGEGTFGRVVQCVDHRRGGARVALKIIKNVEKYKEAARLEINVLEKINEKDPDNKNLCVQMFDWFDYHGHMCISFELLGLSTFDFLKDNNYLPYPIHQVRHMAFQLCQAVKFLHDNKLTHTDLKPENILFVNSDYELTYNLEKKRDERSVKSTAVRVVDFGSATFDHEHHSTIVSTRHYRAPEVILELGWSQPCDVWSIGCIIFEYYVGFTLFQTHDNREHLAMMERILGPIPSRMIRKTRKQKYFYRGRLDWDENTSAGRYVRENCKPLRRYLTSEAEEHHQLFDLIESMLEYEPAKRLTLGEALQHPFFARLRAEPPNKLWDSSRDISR
# Cyclin-dependent kinase 5 (Homo sapiens), sequence (Q00535 whole entry, looked up): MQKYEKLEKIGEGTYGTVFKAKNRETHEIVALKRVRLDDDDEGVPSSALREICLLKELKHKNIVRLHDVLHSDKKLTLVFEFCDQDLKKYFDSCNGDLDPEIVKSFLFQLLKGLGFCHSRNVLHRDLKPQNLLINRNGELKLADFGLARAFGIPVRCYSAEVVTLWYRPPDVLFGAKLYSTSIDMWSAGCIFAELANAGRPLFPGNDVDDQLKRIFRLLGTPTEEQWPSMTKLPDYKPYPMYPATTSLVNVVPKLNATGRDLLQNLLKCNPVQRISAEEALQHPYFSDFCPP
# Cyclin-dependent kinase 1 (Homo sapiens), sequence (P06493 whole entry, looked up): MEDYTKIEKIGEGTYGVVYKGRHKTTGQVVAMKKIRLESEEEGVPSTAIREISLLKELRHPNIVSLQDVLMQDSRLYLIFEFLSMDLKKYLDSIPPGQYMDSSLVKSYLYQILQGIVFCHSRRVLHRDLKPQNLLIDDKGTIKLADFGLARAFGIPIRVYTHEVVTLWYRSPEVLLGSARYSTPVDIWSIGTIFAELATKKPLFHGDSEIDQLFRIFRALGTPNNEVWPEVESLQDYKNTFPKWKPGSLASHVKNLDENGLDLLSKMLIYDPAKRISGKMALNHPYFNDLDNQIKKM
# Casein kinase I isoform gamma-3 (Homo sapiens), sequence (Q9Y6M4 whole entry, looked up, canonical isoform): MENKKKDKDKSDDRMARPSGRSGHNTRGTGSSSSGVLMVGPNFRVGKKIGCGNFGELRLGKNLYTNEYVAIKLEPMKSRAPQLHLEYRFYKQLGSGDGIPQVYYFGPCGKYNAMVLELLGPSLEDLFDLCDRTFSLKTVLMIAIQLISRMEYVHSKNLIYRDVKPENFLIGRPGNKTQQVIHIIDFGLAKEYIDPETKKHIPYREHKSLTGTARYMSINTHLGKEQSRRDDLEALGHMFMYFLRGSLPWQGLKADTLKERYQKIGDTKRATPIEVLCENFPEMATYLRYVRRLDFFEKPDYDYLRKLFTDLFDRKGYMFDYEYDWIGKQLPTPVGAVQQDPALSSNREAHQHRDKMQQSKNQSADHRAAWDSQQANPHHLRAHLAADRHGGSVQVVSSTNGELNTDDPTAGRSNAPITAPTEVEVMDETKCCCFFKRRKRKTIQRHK
# Cyclin-dependent kinase 6 (Homo sapiens), sequence (Q00534 whole entry): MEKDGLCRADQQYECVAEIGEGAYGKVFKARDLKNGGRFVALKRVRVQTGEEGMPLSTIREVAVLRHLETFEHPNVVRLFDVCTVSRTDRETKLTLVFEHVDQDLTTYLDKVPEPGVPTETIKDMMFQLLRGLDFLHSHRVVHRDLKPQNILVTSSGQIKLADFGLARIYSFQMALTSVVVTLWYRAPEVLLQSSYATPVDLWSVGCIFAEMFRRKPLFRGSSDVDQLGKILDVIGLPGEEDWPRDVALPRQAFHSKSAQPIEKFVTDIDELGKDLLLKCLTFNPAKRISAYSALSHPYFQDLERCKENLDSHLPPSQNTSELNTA
# Cyclin-dependent kinase 4 (Homo sapiens), sequence (P11802 whole entry): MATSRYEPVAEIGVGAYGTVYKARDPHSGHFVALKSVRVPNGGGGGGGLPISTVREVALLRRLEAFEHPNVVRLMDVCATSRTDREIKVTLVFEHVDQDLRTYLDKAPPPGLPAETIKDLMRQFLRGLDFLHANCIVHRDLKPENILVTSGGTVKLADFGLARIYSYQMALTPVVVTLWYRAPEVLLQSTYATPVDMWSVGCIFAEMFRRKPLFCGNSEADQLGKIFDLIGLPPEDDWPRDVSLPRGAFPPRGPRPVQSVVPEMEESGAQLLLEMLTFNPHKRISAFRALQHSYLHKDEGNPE
# Casein kinase I isoform gamma-2 (Homo sapiens), sequence (P78368 whole entry, looked up, canonical isoform): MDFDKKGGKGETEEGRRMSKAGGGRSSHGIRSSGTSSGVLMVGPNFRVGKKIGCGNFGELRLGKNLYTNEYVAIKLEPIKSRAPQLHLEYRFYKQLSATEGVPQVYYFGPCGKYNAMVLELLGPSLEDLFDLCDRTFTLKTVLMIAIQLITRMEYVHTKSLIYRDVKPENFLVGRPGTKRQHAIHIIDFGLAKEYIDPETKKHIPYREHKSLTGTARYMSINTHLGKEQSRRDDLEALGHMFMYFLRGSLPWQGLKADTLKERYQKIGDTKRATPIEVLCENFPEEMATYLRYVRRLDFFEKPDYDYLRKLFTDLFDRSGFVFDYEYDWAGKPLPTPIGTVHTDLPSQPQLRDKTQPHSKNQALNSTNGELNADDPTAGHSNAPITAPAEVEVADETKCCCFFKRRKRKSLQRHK
Compound,inhibition [1],inhibition [2],inhibition [3],inhibition [4],inhibition [5],inhibition [6],inhibition [7],inhibition [8],inhibition [9],inhibition [10],inhibition [11],inhibition [12],inhibition [13],inhibition [14],inhibition [15],inhibition [16],inhibition [17],inhibition [18],inhibition [19],inhibition [20]
Cc1cc(O)cc(C)c1/C=C/c1cncc(C(=O)N(C)C)c1,3.24%,0.86%,-0.84%,1.02%,5.98%,2.51%,0.67%,1.36%,4.91%,1.4%,0.31%,2.02%,5.17%,1.19%,4.55%,-1.04%,3.9%,2.35%,2.69%,-0.01%
COc1ccc(-c2nn3ncccc3c2-c2ccnc(Nc3cccc(C(F)(F)F)c3)n2)cc1,2.2%,2.44%,1.71%,0.53%,1.61%,0.03%,1.83%,2.35%,4.1%,0.68%,-2.93%,1.42%,3.64%,0.07%,1.77%,-1.93%,-0.66%,0.06%,-1.44%,-0.4%
COc1cccc(-n2nc(C)c3c(N/N=C(\C)c4ccncc4)ncnc32)c1,0.28%,-0.15%,-0.59%,0.65%,2.77%,1.78%,7.56%,1.09%,2.33%,-0.92%,-0.83%,0.53%,2.41%,0.97%,5.69%,-2.27%,0.77%,-2.05%,0.8%,-1.02%
Oc1cccc(-c2nc(-c3ccccc3)[nH]c2-c2ccncc2)c1,2.78%,2.62%,2.68%,0.66%,2.64%,1.15%,-1.31%,5.08%,6.33%,4.62%,-2%,2.45%,5.74%,0.71%,3.06%,-1.44%,6.21%,1.81%,4.52%,1.66%
NC(=O)c1cccc(Nc2nccc(Nc3cccc(F)c3)n2)c1,1.73%,0.99%,0.09%,1.24%,3.33%,2.07%,4.6%,0.92%,5.16%,0.62%,3.01%,0.31%,2.2%,0.58%,3.99%,-1.89%,0.33%,0.31%,5.73%,-0.43%
O=S(=O)(CCOCc1ccc(-c2ccc3ncnc(Nc4ccc(OCc5cccc(F)c5)c(Cl)c4)c3c2)o1)c1ccccc1,1.75%,0.25%,0.46%,3.78%,4.97%,2.29%,2.76%,4.07%,6.29%,-0.59%,-2.84%,0.35%,4.69%,4.26%,5.68%,0.17%,3.76%,-0.59%,1.39%,0.11%
N#Cc1c(NC(=O)c2ccccc2F)sc2c1CCCC2,-1.07%,-2.12%,-0.42%,1.03%,1.65%,-0.45%,0.88%,-2.16%,-0.2%,-1.77%,-1.38%,-0.94%,1.2%,0.27%,1.58%,-4.39%,-2.09%,-1.95%,-0.15%,-0.38%
Cc1ccc2c(-c3ccnc(Nc4ccc5c(c4)OCCO5)n3)c(-c3ccc(C(F)(F)F)cc3)nn2n1,1.66%,1.42%,1.29%,1.21%,2.01%,-0.16%,2.09%,0.31%,1.68%,-0.58%,-3.94%,0.65%,1.74%,0.21%,1.41%,-0.74%,-1.75%,1.25%,-0.4%,1.41%
COc1cc2ncnc(Nc3ccc4c(cnn4Cc4ccccc4)c3)c2cc1OC,2.98%,0.8%,1.75%,2.61%,6.2%,4.41%,2.68%,6.35%,7.13%,-0.7%,-1.25%,1.5%,5.06%,4.4%,6.81%,-3.86%,-2.1%,-0.74%,0.84%,1.15%
C[C@@H](Oc1cc(-n2cnc3ccc(OCC4CCN(C)CC4)cc32)sc1C(N)=O)c1ccccc1C(F)(F)F,-3.37%,-1.08%,-3.59%,2.12%,3.02%,-0.78%,2.52%,-0.93%,0.83%,-1.54%,0.6%,-1.73%,1%,0.01%,3.08%,-3.79%,-1.66%,1.74%,9.73%,-0.19%
COc1ccc2ncnc(Nc3ccc(OCc4ccccc4)cc3)c2c1,2.03%,-0.66%,1.41%,0.67%,1.75%,1.36%,-4.84%,0.4%,1.13%,1.69%,-1.97%,0.76%,0.15%,0.36%,0.72%,-0.31%,1.08%,1.07%,0.25%,0.35%
NS(=O)(=O)c1ccc(NC=C2C(=O)Nc3ccc4ncsc4c32)cc1,19.5%,6.11%,26.3%,40.7%,69.5%,89.1%,109%,74.3%,76.7%,69.4%,97.8%,46.4%,71.3%,68.2%,74.7%,52.8%,77.7%,28.3%,80%,3.57%
CN(C)C(=O)O[C@H]1CN[C@H](C#Cc2cc3ncnc(Nc4ccc(OCc5cccc(F)c5)c(Cl)c4)c3s2)C1,1.66%,1.79%,0.71%,0.08%,-0.52%,1.13%,1.7%,3.08%,3.18%,0.39%,-2.05%,1.82%,1.04%,0.51%,0.96%,2.1%,4.47%,-0.97%,0.42%,1.51%
